In PubChem BioAssay AID602248 (The Scripps Research Institute Molecular Screening Center, 2012) one finds activation data, which are given here for 91 compounds.

About 1,700 (0.47%) of roughly 360,000 compounds were called active. Cut-off read from the data, not from the text of the source: active = activation above about 15%; inactive = the rest. The full list was thinned out, with actives kept by preference.

This experiment can be described thus: counter-screen for M1 agonists: effect in parental CHO-K1 cells (AID 602248).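 Note: untransfected CHO-K1 host cells lacking M1 receptor as counterscreen.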 Conditions: Fluo-8 calcium fluorescence, at 3 µM, active compounds read high, scaled to maximal ATP response, vehicle zero. A general note: The purpose of a counterscreen is to sort out artefacts and off-target activity.
In the case of `Cn1c(N)cc(=O)n(C)c1=S`, the activation was -0.09% (inactive).

For the compound `COc1ccc(-c2[nH]ncc2CN(C)Cc2c(C)n[nH]c2C)c(OC)c1`, the activation is 1.07% (inactive).

As for `N#CC1(NC(=O)COC(=O)CCN=C2NS(=O)(=O)c3ccccc32)CCCCC1`, the activation is 1.21% (inactive).

Take `c1ccc(C(=NNc2nc3ccccc3s2)c2ccccn2)cc1`: the activation is 15.9% (active).

`CSc1c(SCc2ccccc2)cnn(Cc2ccccc2)c1=O`: the activation is 18.2% (active).

In the case of `Fc1ccccc1COc1ccccc1CNCc1ccncc1`, the activation was 4.4% (inactive).

In the case of `O=C(COc1ccccc1[N+](=O)[O-])NC1CC1`, the activation was 1.25% (inactive).

`COc1cc(OC)c(N2CC(C(=O)Nc3cc(Cl)ccc3N3CCOCC3)CC2=O)cc1Cl` (stereo unspecified): the activation was 4.62% (inactive).

As for `CCOC(=O)c1c(C)oc(C)c(C(=O)OCC)c1=O`, the activation is 0.16% (inactive).

As to `COc1cc(NC(=O)COC(=O)CSc2ccc3ccccc3c2)c(C)cc1[N+](=O)[O-]`, the activation was 5.21% (inactive).

As for `CC(Oc1ccc2ccccc2c1)C(=O)NNC(=S)NC(=O)c1ccco1` (stereo unspecified), the activation is 33.6% (active).

Consider `O=S1(=O)CCOC[C@H](CC2CCCCC2)N1Cc1ccc(F)cc1`, for which the activation was -0.24% (inactive).

As for `COCc1c(N)c(C)nc(Cl)c1C#N`, the activation was 16.9% (active).

As for `O=c1c2ccccc2c(-c2ccc(Br)cc2)nn1Cc1ccccc1`, the activation is 0.4% (inactive).

Take `COc1ccc(C(=O)CSc2nnnn2C)c(OC)c1`: the activation was -0.15% (inactive).

As to `COc1ccc(NC(=O)c2sc(N3CCOCC3)nc2-c2ccccc2)c(OC)c1`, the activation was 1.26% (inactive).

On to `Cc1ccc(S(=O)(=O)NC(C)C(=O)Nc2ccccc2C(=O)N2CCCC2)cc1` (stereo unspecified), for which the activation was -0.4% (inactive).

On to `CCOC(=O)COc1ccc(Cl)cc1C1NC(=O)NC(C)=C1C(C)=O` (stereo unspecified), for which the activation is 0.08% (inactive).

`COc1ccc(NC2CCCN(C(=O)c3ccncc3)C2)cc1` (stereo unspecified): the activation was 0.4% (inactive).

Turning to `Cc1cc(C)c(/C=C2\C(=O)Nc3ccccc32)[nH]1`, the activation was 24.4% (active).

`CCOC(=O)c1ccc(N=C2SC(C(=O)NC)CC(=O)N2CCc2ccccc2)cc1` (stereo unspecified): the activation is 0.37% (inactive).

As for `O=C(Cn1ccc([N+](=O)[O-])n1)NCc1cccs1`, the activation is 0.12% (inactive).

For `COc1ccc(CSc2nnnn2-c2ccc(O)cc2)cc1F`, the activation is 7.29% (inactive).

Regarding `CC12CCC(=O)N1C(C(=O)Nc1ccc(F)c(F)c1F)CS2` (stereo unspecified), the activation is 1.59% (inactive).

For the compound `Cc1ccc(NC(=O)COC(=O)CCc2nc3ccccc3n2-c2ccccc2)c(C)c1`, the activation was -0.22% (inactive).

Turning to `Cc1ccc(S(=O)(=O)N2CCCC(C(=O)N3CCN(C)CC3)C2)cc1` (stereo unspecified), the activation is 1.9% (inactive).

On to `CCC(C(=O)Nc1ccc(C(C)C)cc1)c1ccccc1` (stereo unspecified), for which the activation was 21.5% (active).

Take `COc1ccccc1CNc1nc(Nc2ccccc2Cl)c2sccc2n1`: the activation is 7.11% (inactive).

For the compound `O=C(CC(NC(=O)c1ccccc1)c1ccccc1)Nc1ccc(F)c(F)c1` (stereo unspecified), the activation was 8.06% (inactive).

As for `N#Cc1c(-c2ccc(F)cc2)cc(C2CC2)nc1SCC(=O)c1cccs1`, the activation is 0.07% (inactive).

As for `Cc1nc2cc(C(F)(F)F)ccc2n1CCNc1nc(-c2cc(Cl)c(N)c(Cl)c2)cs1`, the activation is -0.4% (inactive).

As for `CC(=O)Nc1ccc(S(=O)(=O)Oc2ccc(/C=N/N=C3/NC(=O)C(CC(=O)O)S3)cc2)cc1` (stereo unspecified), the activation is 0.03% (inactive).

As for `O=C(NCc1ccc2c(c1)OCO2)C(=O)NCC1OCCN1S(=O)(=O)c1ccc(F)cc1` (stereo unspecified), the activation is 1.05% (inactive).

Consider `O=C(NNC(=S)NC(=O)c1cn(-c2ccccc2)nc1-c1ccccc1)c1ccncc1`, for which the activation is 29.6% (active).

`Cc1ccc(NC(=O)CC2S/C(=N/N=C3\CCCc4ccccc43)NC2=O)cc1` (stereo unspecified): the activation is 12.4% (inactive).

Consider `CCOC(=O)N1CCN(C(=O)c2ccc3c(c2)N(Cc2ccc(C)cc2)CCS3)CC1`, for which the activation was 1.01% (inactive).

For the compound `COc1ccc(CN2C(=O)C(CC(=O)NC3CCCCC3)CC(C(=O)N3CCOCC3)=C2C)cc1` (stereo unspecified), the activation is 0.65% (inactive).

On to `COc1ccc(OCC(=O)OCC(=O)Nc2ccc(S(=O)(=O)N3CCCCC3)cc2)cc1`, for which the activation is 0.75% (inactive).

Regarding `CCCn1c(=O)c2ccccc2n2c(SCC(=O)/C(C#N)=C(\C)N)nnc12`, the activation was -0.17% (inactive).

For the compound `O=C(CN1C(=O)CSC1=O)N1CCCC(Nc2ccc(F)cc2)C1` (stereo unspecified), the activation was 1.24% (inactive).

`O=C(NCCc1ccccn1)c1cc(C(=O)C2CCCCC2)c[nH]1`: the activation is 0.74% (inactive).

In the case of `O=C(Nc1ccc2ccccc2c1)Nc1ccc2snnc2c1`, the activation was 14% (inactive).

Take `CC(C)CNC(=S)NNC(=O)c1ccccc1OC(F)F`: the activation is 0.18% (inactive).

Consider `S=C1Nc2cc(Cl)ccc2Sc2ccccc21`, for which the activation is 1.17% (inactive).

In the case of `CCSCc1nc(N)nc(NCCc2ccccc2)n1`, the activation was 15.5% (active).

`CC(NC(=O)c1cccc2ccccc12)c1ccc2c(c1)CCCC2` (stereo unspecified): the activation was -0.03% (inactive).

Consider `O=C(COc1ccc(F)cc1Br)NCC1COc2ccccc2O1` (stereo unspecified), for which the activation is 0.07% (inactive).

With `O=C(c1ccc(=O)[nH]c1)N(Cc1ccco1)C1(C(=O)NC2CCCCC2)CCCCC1`, the activation is 0.04% (inactive).

Take `CC(=O)c1ccc(NC(=S)NC(=O)CC(C)C)cc1`: the activation was 16.1% (active).

As to `CC1CCCCC12NC(=O)N(CC(=O)OCC(=O)NCc1ccc(F)cc1)C2=O` (stereo unspecified), the activation is 0.23% (inactive).

Turning to `Cc1ccc(S(=O)(=O)N(C)CC(=O)NCC(c2ccc(F)cc2)N2CCOCC2)cc1` (stereo unspecified), the activation is 0.75% (inactive).

For `Cn1c2c(c(=O)n(C)c1=O)C(c1cccc([N+](=O)[O-])c1)Nc1ccccc1O2` (stereo unspecified), the activation is 0.17% (inactive).

Regarding `COc1cc(C(=O)NCc2ccc3c(c2)cc(C)n3C)cc(OC)c1OC`, the activation is -0.48% (inactive).

Turning to `CC1CCc2[nH]c3ccc(C(=O)N(C)CC(=O)Nc4cccc(F)c4)cc3c2C1` (stereo unspecified), the activation was 2.26% (inactive).

As to `Cc1cc2nc3c(=O)n(Cc4ccccc4)c(=O)[nH]c3nc2cc1N`, the activation was 47.3% (active).

Turning to `O=C(c1ccc(=O)oc1)N1CCC(C(O)(c2ccccc2)c2ccccc2)CC1`, the activation was 0.08% (inactive).

Turning to `CC1CCC2(CC1)NC(=O)N(CC(=O)c1ccc3c(c1)OCO3)C2=O` (stereo unspecified), the activation was 1.72% (inactive).

For the compound `Cc1cc(CN(C)C(=O)c2cc(COc3ccc(C)c(C)c3)on2)n[nH]1`, the activation was 1.86% (inactive).

`COc1ccc(Cl)cc1S(=O)(=O)N1CCC(O)(c2ccc(Cl)cc2)CC1`: the activation was 0.66% (inactive).

Consider `Cc1ccc(S(=O)(=O)N2CCC3(CC2)OCCO3)c(C)c1`, for which the activation is 0.97% (inactive).

`COc1ccc(CCNC(=O)CSc2nnc3ccc(-c4ccncc4)nn23)cc1`: the activation was 0.28% (inactive).

Turning to `O=C(OCc1ccccc1)N1CCC2CC1c1ccc(-c3ccc4c(c3)OCO4)cc12` (stereo unspecified), the activation was 1.17% (inactive).

Regarding `COC(=O)[C@@H]1C[C@@]2(O)[C@H](O)[C@H](O)[C@H](O)C[C@H]2N1Cc1ccc(C)s1`, the activation was 0.11% (inactive).

With `COc1ccc(Nc2ncnc3sc(-c4ccccc4)cc23)c(OC)c1`, the activation was 17.4% (active).

`CN(C(=O)COC(=O)c1ccc(Br)o1)c1c(N)n(Cc2ccccc2)c(=O)[nH]c1=O`: the activation is 2.4% (inactive).

In the case of `CCOC(=O)[C@H]1[C@H]2COc3ccc(Cl)cc3[C@@H]2N2C(=O)c3cc(C)ccc3NC(=O)[C@@]12C`, the activation was -0.51% (inactive).

For the compound `COC(=O)c1cnc(Nc2cc(C)ccc2OC)c2ccccc12`, the activation was 1.12% (inactive).

For `CCSc1nsc(NC(=O)Nc2cccc(C(C)=O)c2)n1`, the activation is 16.5% (active).

For the compound `O=C(NCc1ccco1)c1cccc(-c2ccc3nncn3c2)c1`, the activation is 0.29% (inactive).

As for `COc1ccc(C(=O)OCC(=O)c2ccc(C)c(S(=O)(=O)N3CCOCC3)c2)cc1OC`, the activation was 15.7% (active).

Regarding `COC(=O)c1ccc(SCc2ccccc2)nc1`, the activation is -0.21% (inactive).

Turning to `O=C(Nc1cccc(Cl)c1)Nc1ccccc1NS(=O)(=O)c1cccs1`, the activation was 15.3% (active).

In the case of `Nc1nc(CSc2nnnn2-c2ccccc2)nc(Nc2ccccc2)n1`, the activation was 1.93% (inactive).

`Cc1ccc(OCc2cc(C(=O)N(C)CCn3ccnc3C)no2)cc1C`: the activation was 3.36% (inactive).

Consider `COc1ccc(CCNC(=O)C(=O)NCC2CCNCC2)cc1OC`, for which the activation is 1.91% (inactive).

With `Cc1ccc(Oc2cc(NC(=O)CCCn3nc(C)c([N+](=O)[O-])c3C)cc([N+](=O)[O-])c2)cc1`, the activation was 0.22% (inactive).

As for `Oc1ccccc1N1CCN(c2ncnc3sc(-c4ccccc4)cc23)CC1`, the activation was 18.6% (active).

On to `O=C(CSc1ccc(-c2ccc(F)cc2)nn1)Nc1ccc2c(c1)OCCO2`, for which the activation is 6.26% (inactive).

For `COc1ccccc1S(=O)(=O)c1c(C)cc(C)[nH]c1=O`, the activation was 0.65% (inactive).

As for `O=C(CCCN1CCc2[nH]c3ccc(F)cc3c2C1)c1ccc(F)cc1`, the activation was 24% (active).

For the compound `CSc1nc(C)nc2c1c(=O)n(C)c(=O)n2C`, the activation was -0.23% (inactive).

Regarding `CC(NC(=S)Nc1ccc(OC(F)F)cc1)c1ccc(F)cc1` (stereo unspecified), the activation was 18.2% (active).

As to `O=S(=O)(Nc1ccccc1)c1ccc(NS(=O)(=O)c2cccs2)cc1`, the activation was 1.02% (inactive).

As to `Cc1ccc(C)c(S(=O)(=O)N2CCN(c3ncnc4sccc34)CC2)c1`, the activation is 15.9% (active).

With `Cc1nn(C(C)C(=O)N2CCOCC2)c(=O)c2nn(-c3ccccc3)c(C)c12` (stereo unspecified), the activation is 2.09% (inactive).

As to `CC(=O)Nc1c(-c2ccc(C)cc2)nc2ccc(Cl)cn12`, the activation was -0.07% (inactive).

On to `Cc1ccc(Cc2cncc(O)c2)cc1S(=O)(=O)O`, for which the activation is 0.27% (inactive).

Regarding `C=CC(=O)OCCOCCOCCOCCOC(=O)C=C`, the activation is 0.44% (inactive).

Regarding `CCCCCCCCCCCCN1C(=O)CSC1c1cccnc1` (stereo unspecified), the activation is 1.63% (inactive).

Turning to `Nc1ccc2[nH]c(=S)sc2c1`, the activation is 0.51% (inactive).

Consider `O=C(Nc1ccc2ccccc2c1)/C(=C\c1ccc2c(c1)OCO2)NC(=O)c1ccco1`, for which the activation is 1.3% (inactive).
